# Results as given in PubChem BioAssay.
# Potency and affinity values are given separately. Active and inactive are the calls of the source. Entries that show only a call come without a potency. No cut-off is given here; in the data, nearly all actives have IC50 up to about 0.91 µM.
# Target: Calcium-dependent protein kinase 4 (Plasmodium falciparum (isolate 3D7)) (UniProt Q8IBS5)
# Assay: PfCDPK4 kinase inhibitors, biochemical, TCAMS library (AID 1159588)
# Settings: recombinant PfCDPK4, Kinase-Glo ATP depletion luminescence
# Chain of Calcium-dependent protein kinase 4 (Plasmodium falciparum (isolate 3D7)) (Q8IBS5 whole entry, looked up): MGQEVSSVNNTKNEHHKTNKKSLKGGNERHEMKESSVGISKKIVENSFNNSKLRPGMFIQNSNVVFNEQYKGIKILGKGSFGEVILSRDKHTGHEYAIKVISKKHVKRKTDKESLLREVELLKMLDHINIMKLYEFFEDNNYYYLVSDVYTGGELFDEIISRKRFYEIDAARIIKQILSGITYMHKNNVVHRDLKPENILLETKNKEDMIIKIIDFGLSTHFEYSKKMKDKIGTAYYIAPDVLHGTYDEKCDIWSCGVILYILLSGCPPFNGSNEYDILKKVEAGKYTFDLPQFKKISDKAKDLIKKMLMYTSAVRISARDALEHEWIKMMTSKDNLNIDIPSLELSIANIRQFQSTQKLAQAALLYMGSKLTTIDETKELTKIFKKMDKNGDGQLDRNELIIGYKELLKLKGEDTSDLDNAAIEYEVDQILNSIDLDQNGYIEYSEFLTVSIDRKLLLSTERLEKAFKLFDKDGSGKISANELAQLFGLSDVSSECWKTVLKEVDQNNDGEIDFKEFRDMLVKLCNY
row,SMILES,outcome
1,O=C(/C=C/c1cccc2ccccc12)NC1CCC(CN2CCC(c3c[nH]c4ccccc34)CC2)CC1 (stereo not given),inactive
2,CN(c1cc(NC(=O)c2cccs2)ccn1)C1CCN(Cc2ccccc2)CC1,inactive
3,Oc1ccccc1CNCC(O)c1cc(C(F)(F)F)cc(C(F)(F)F)c1 (stereo not given),inactive
4,Cn1cc(CN2CCC(CCOC(c3ccccc3)c3ccccc3)CC2)cn1,inactive
5,COc1ccc(-c2ccccc2)cc1NC(=S)NC1CCC(CN2CCC(c3c[nH]c4ccccc34)CC2)CC1 (stereo not given),inactive
6,C=CCOc1ccccc1CNCC(O)c1cccc(C(F)(F)F)c1 (stereo not given),inactive
7,O=C(Nc1ccc(Oc2ccccc2)cc1)NC1CCC(CN2CCC(c3c[nH]c4ccccc34)CC2)CC1 (stereo not given),inactive
8,CC[C@H]1CN2CC[C@@H]1C[C@H]2[C@H](O)c1cc(N2CCC(CO)CC2)nc2ccc(OC)cc12,inactive
9,O=[N+]([O-])c1ccc(Oc2c(Cl)cc(S(=O)(=O)N3CCC(CN4CCC(c5c[nH]c6ccccc56)CC4)CC3)cc2Cl)c(Cl)c1,inactive
10,OC(CNC1CCCCCCC1)c1ccc(Cl)c(Cl)c1 (stereo not given),inactive
11,Cc1[nH]c2ccccc2c1C1=CCN(CCCCCC23CCCc4cccc(c42)NC3=O)CC1 (stereo not given),inactive
12,CC[C@H]1CN2CC[C@H]1C[C@H]2C(O)c1cc(OC)nc2ccccc12 (stereo not given in full),inactive
13,CCCc1c(C(=O)NC2CCC(CN3CCC(c4c[nH]c5ccccc45)CC3)CC2)cnn1-c1c(Cl)cc(Cl)cc1Cl (stereo not given),inactive
14,C/C=C1/CN2CC[C@H]1C[C@H]2[C@H](O)c1ccnc2ccc(OC)cc12,inactive
15,O=C(/C=C/c1ccc(Cl)c(Cl)c1)NCCCCCN1C2CCC1CC(c1c[nH]c3ccccc13)C2 (stereo not given),inactive
16,C1=C(c2c[nH]c3ccccc23)CCN(Cc2ccccc2)C1,inactive
17,CC[C@H]1CN2CC[C@H]1C[C@H]2[C@H](O)c1cc(-c2ccc(F)cc2)nc2ccc(OC)cc12,inactive
18,Cc1[nH]c2ccccc2c1C1=CCN(CCN2CCCc3c(Br)cccc3C2=O)CC1,inactive
19,CN1CCC(N(C)c2nccc(N3CCN(Cc4cncn4Cc4ccccc4)CC3)n2)CC1,inactive
20,CCCCCCCc1cc(O)c2c3c(c(=O)oc2c1)CN(C)CC3,inactive
21,O=C(/C=C/c1cccs1)NC1CCC(CN2CCC(c3c[nH]c4ccccc34)CC2)CC1 (stereo not given),inactive
22,CN(C)CCCn1cc(C(=O)OC2C[C@H]3CC[C@@H](C2)N3C)c2cc(-c3ccccc3)ccc21 (stereo not given in full),inactive
23,O=C(c1cc(C(F)(F)F)cc(C(F)(F)F)c1)N1CC[C@H](CCN2CCC3(CC2)C(=O)NCN3c2ccccc2)C[C@H]1Cc1ccc(Cl)c(Cl)c1,inactive
24,Cc1cc(O)cc2c(C3CCN(CC4CCC(NC(=O)/C=C/c5ccccc5Cl)CC4)CC3)c[nH]c12 (stereo not given),inactive
25,CC[C@H]1CN2CC[C@H]1C[C@H]2[C@H](O)c1ccnc2ccc(C#N)cc12,inactive
